In PubChem BioAssay (EPA / NIEHS):
Records with an inconclusive call do not appear. Activity calls are given as the source filed them. The calls were made as follows: active = hit-call score of the fitted dose curve at least 0.9, where 1 is the maximum; inconclusive = response in the unintended direction; inactive = score below 0.9.

Assay: Tanguay_ZF_120hpf_PE_legacy: (Legacy) Oregon State University Tanguay Lab 120 Hour Post-fertilization zebrafish Assay for Pericardial Edema (AID 2283640);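 as to AC50: potency for increased incidence of pericardial edema versus DMSO baseline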
Procedure: Tanguay_ZF_120hpf_legacy is a whole embryo, multiplexed endpoint assay using zebrafish larvae exposed for 120 hours post fertilization on a 96-well plate.Tanguay_ZF_120hpf_PE_legacy is one of one assay component(s) measured or calculated from the Tanguay_ZF_120hpf_legacy assay. It is designed to make measurements of zebrafish development as detected with brightfield microscopy of developing zebrafish embryos.Data from the assay component Tanguay_ZF_120hpf_PE_legacy was analyzed into 1 assay endpoints. This assay endpoint, Tanguay_ZF_120hpf_PE_legacy, was analyzed in the positive analysis fitting direction relative to DMSO as the negative control and baseline of activity. Using a type of morphology reporter, gain-of-signal activity can be used to understand changes in developmentals as they relate to the whole embryo. To generalize the intended target to other relatable targets, this assay endpoint is annotated to the zebrafish development intended target family, where the subfamily is embryonic morphogenesis.
Zebrafish husbandry: Tropical 5D wild-type adult zebrafish were housed in at an approximate density of 1000 per 100 gallon tank at the Sinnhuber Aquatic Research Laboratory, Oregon State University, Corvallis, OR. Each tank was kept at standard laboratory conditions of 28C on a 14-h light/10-h dark photoperiod in fish water consisting of reverse osmosis water supplemented with a commercially available salt (Instant Ocean). Spawning funnels were placed into the tanks the night prior, and embryos were collected and staged. […] Ten microliters of each row of dilution plate 2 was added to 2 exposure plates. The final DMSO concentration used was 0.64% (vol/vol). Thirty-two embryos were also exposed to 5uM trimethyltin chloride (positive control). Plates were sealed to prevent evaporation and foil covered to reduce light exposure and kept in a 28C incubator. Embryos were statically exposed until 120 hpf. At 24 hpf, embryos were assessed for photomotor response using a custom photomotor response analysis tool (PRAT) and for developmental toxicity endpoints (MO24: mortality at 24 hpf, DP: developmental progression, SM: spontaneous movement, and NC: notochord distortion). At 120 hpf, locomotor activity was measured using Viewpoint Zebralab and assessed for 18 endpoints. Zebrafish acquisition and analysis program (ZAAP), a custom program designed to inventory, acquire, and manage zebrafish data, was used to collect developmental endpoints as either present or absent (i.e., binary responses were recorded). If mortality occurred for an embryo (at either 24 or 120 hpf), the non-mortality endpoints were not measured.
In the case of `Cc1cc(=O)[nH]c(=S)[nH]1`, the outcome is reported as “inactive”.
For `CCCCOC(=O)CCCCCCCCC(=O)OCCCC`, the outcome was “inactive”.
In the case of `CC(=O)OCCOCCOCCOC(C)=O`, the outcome is reported as “inactive”.
In the case of `COc1cc(C=O)ccc1O`, the AC50 is reported as 37.6 µM (active).
For `Cc1cccc([N+](=O)[O-])c1C`, the outcome was “inactive”.
In the case of `CCCCN(CCCC)CCCC`, the outcome is reported as “inactive”.
In the case of `CCCCc1ccc2c(n1)[C@@H](c1ccc(OC)cc1C[C@H](C)C(=O)O)[C@H](C(=O)O)[C@H]2c1ccc2c(c1)OCO2`, the outcome is reported as “inactive”.
For `CCCCCCCCCCCC(=O)OC`, the outcome was “inactive”.
In the case of `CCOC(=O)CCC(=O)OCC`, the outcome is reported as “inactive”.
For `O=C(OCCCCCOC(=O)c1ccccc1)c1ccccc1`, the outcome was “inactive”.
In the case of `O=C(O)Cc1ccccc1Nc1c(Cl)cccc1Cl`, the outcome is reported as “inactive”.
In the case of `Oc1ccc2ccccc2c1N=Nc1ccccc1`, the AC50 is reported as 35.2 µM (active).
With `CCCCCCC(=O)OCC` the outcome was “inactive”.
With `Cc1ccc(C(C)C)c(O)c1` the outcome was “inactive”.
With `C[Si]1(C)O[Si](C)(C)O[Si](C)(C)O[Si](C)(C)O1` the outcome was “inactive”.
In the case of `COC(=O)c1ccc(O)cc1`, the outcome is reported as “inactive”.
For `CCCCC(CC)COC(=O)CC(C(=O)OCC(CC)CCCC)S(=O)(=O)O` (stereo not given), the outcome was “inactive”.
For `CCc1c(C(=O)NN2CCCCC2)nn(-c2ccc(Cl)cc2Cl)c1-c1ccc(Br)cc1`, the outcome was “inactive”.
In the case of `Oc1ccc2c(c1)OC[C@@H](N1CCC(O)(c3ccc(F)cc3)CC1)[C@H]2O`, the outcome is reported as “inactive”.
For `COc1cc(S(=O)(=O)O)c(C)cc1N=Nc1c(O)ccc2cc(S(=O)(=O)O)ccc12`, the outcome was “inactive”.
With `Cc1ccc(C)c(O)c1C` the outcome was “inactive”.
For `CC(=O)C(C)=CC1C(C)=CCCC1(C)C` (stereo not given), the outcome was “inactive”.
With `Cc1ccc(Cl)cc1` the outcome was “inactive”.
For `CCOC(=O)C(C)(C)Oc1ccc(Cl)cc1`, the outcome was “inactive”.
In the case of `COCCOCCOC`, the outcome is reported as “inactive”.
For `O=C(O)CCCCC(=O)O`, the outcome was “inactive”.
In the case of `NC(=O)Cn1c(=O)cc(CCN2CCN(c3nccc4sccc34)CC2)c2ccc(F)cc21`, the outcome is reported as “inactive”.
In the case of `CCCCCC(=O)O`, the outcome is reported as “inactive”.
For `CC1(C)NC(=O)NC1=O`, the outcome was “inactive”.
With `Cc1ccc2ncccc2c1` the outcome was “inactive”.
For `CC=Cc1ccc(O)c(OC)c1`, the outcome was “inactive”.
For `O=c1c(O)c(-c2ccc(O)c(O)c2)oc2cc(O)cc(O)c12`, the outcome was “inactive”.
For `Cc1oc(-c2ccccc2)nc1CCOc1cccc2c1ccn2CCC(=O)O`, the outcome was “inactive”.
In the case of `CCCc1cc(=O)[nH]c(=S)[nH]1`, the outcome is reported as “inactive”.
For `C=CCc1ccc(O)c(OC)c1`, the outcome was “inactive”.
In the case of `Cc1ccccc1Cl`, the outcome is reported as “inactive”.
With `OC[C@@H](O)[C@@H](O)[C@H](O)[C@H](O)CO` the outcome was “inactive”.
For `O=c1[nH]cc(F)c(=O)[nH]1`, the outcome was “inactive”.
With `CC(C)c1ccc(C(=O)N=C(N)N)cc1S(C)(=O)=O` the outcome was “inactive”.
In the case of `Clc1cc(Cl)c(Cl)cc1Cl`, the outcome is reported as “inactive”.
